Shiga toxin inh: blocks Shiga toxin action in Vero cells | Vero cells, Shiga toxin protein synthesis inhibition reporter | inhibition, % at 38.7 µM | 9.2% of 290,000 active | AID 2315; in the data active means inhibition mostly above about 28%, no sharp cut-off; inactive means mostly below about 43%; further: 0% is about no effect
CHX counter: affects cycloheximide protein synthesis inhibition readout, counter-screen; cell reporter, cycloheximide protein synthesis inhibition counterscreen; max response, %; 12% of 300,000 active; AID 2314; in the data active means max response mostly above about 13%, no sharp cut-off; inactive means mostly below about 14%; further: read at 38.3 µM for the half of the compounds with a filed dose; 0% is about no effect
MARV entry inh: Marburg virus entry inhibition; Marburg virus pseudotyped entry inhibition, cell reporter; Potency, µM (highest dose often 37.8 µM), inactives show top-dose activity change, negative = inhibition, usual class: inhibitors; 1.8% of 300,000 active; AID 540276; calls by dose curve; tested in HEK293 cells; further: potency means the concentration at half of the fitted maximal effect; on the % scale 0 is the no-effect control and ±100 the full control effect
Lassa entry inh: inhibitors of Lassa virus binding or cell entry; AID 540256; Lassa virus pseudotype entry inhibition, cell reporter; Potency, µM (titrated, usually from 37.9 µM), for inactives: at the highest dose activity change, negative = inhibition, usual class: inhibitors; 1.2% of 300,000 active; calls by dose curve; tested in HEK293 cells; further: potency means the concentration at half of the fitted maximal effect; on the % scale 0 is the no-effect control and ±100 the full control effect; nearly all actives have a fitted effect of over 50% in size
An asterisk follows results filed as active; ? = inconclusive; . = no result given; [ ] = another dose, or the depositor's remark. This is a sample that favours compounds with a hit; in the whole collection about 12% have one here.

SMILES | Shiga toxin inh | CHX counter | MARV entry inh | Lassa entry inh
CC(C)c1ccc(C(=O)N/N=C/c2cccc(Cl)c2Cl)cc1 | 11 | 3 | 0%[46.1 µM] | 10%
Cc1ccc2nc(-c3ccc(NS(=O)(=O)c4ccc(F)cc4)cc3)sc2c1 | 159* | 52* | ? | ?
CN1N=C2c3ccccc3CCC2C1c1ccc(Cl)cc1 (stereo unspecified) | 72* | 35* | ? | ?
C#CCN(CC=C)C(=O)CCc1nnc(COc2ccccc2)o1 | 59* | 42* | . | .
Cc1ccc(NC(=O)c2ccc(Cl)c(S(=O)(=O)N3CCCCCC3)c2)nc1 | . | . | -18%[46.1 µM] | -30%
Fc1ccc(-n2nnc(-c3cnc4ccccc4c3)n2)cc1 | 62* | 46* | . | .
Cc1ccc(-c2cc(C(=O)N/N=C/c3ccc(F)cc3)n[nH]2)o1 | -6 | 10 | -1%[46.1 µM] | -10%
N/C(=N\OC(=O)COc1ccc2ccccc2c1)c1ccncc1 | 34* | 31* | . | .
CCOCCn1cnc2sc(C(=O)NCC(=O)OCC)c(C)c2c1=O | 32* | 23* | ? | -2%
COc1cc(/C=N/N=C2/NC(=O)C(CC(=O)O)S2)ccc1OCc1ccc(Cl)cc1 (stereo unspecified) | 38 | 20* | 48% | -7%
O=C1c2ccccc2C(=O)N1CCN1CCc2ccccc21 | 94* | 37* | 12% | ?
Cc1cccnc1NC(=S)NC(=O)/C=C/c1ccco1 | 152* | 71* | 16% | ?
COc1cccc2cc(C(=O)N3CCN(c4ccccn4)CC3)c(=O)oc12 | 35 | 32* | 0% | 5%
Cc1ccc(-n2c(=O)c3c4c(sc3n3c(C)nnc23)CO[C@H](C(C)C)C4)cc1 | . | . | 13% | .
COc1cc(SC)ccc1C(=O)OCC(=O)NC1CCCC1 | 113* | 54* | -19%[46.1 µM] | ?
Cc1ccc(C(C)C)c(OCc2ccc(C(=O)N/N=C/c3ccc(C(=O)O)cc3)cc2)c1 | 25 | 11* | . | .
CC(=O)Nc1ccc2sccc2c1 | -5 | 8 | -7%[46.1 µM] | 18%
CCCCCN(C(=O)CCC(=O)OCc1ccc(C(C)(C)C)cc1)c1c(N)n(CCCC)c(=O)[nH]c1=O | -20 | -3 | ? | ?
Cc1ccc(-c2cc(C(=O)Nc3cc(C)on3)c3ccccc3n2)c(C)c1 | 13 | 13 | 0% | -16%
CC(Nc1nc(-c2ccc3c(c2)NC(=O)CO3)cs1)c1ccccc1 (stereo unspecified) | 41 | 18* | ? | -14%
Cc1c(C(=O)OCC(=O)N(C)c2ccccc2)oc2ccccc12 | 50* | 28* | -9% | -2%
CCOc1ccc(-c2cnc(NCc3cccc(Cl)c3)n2C)cc1 | . | . | ? | -4%[46.1 µM]
Cc1ccc(C)c(NC(=O)c2nc(S(=O)(=O)Cc3ccc(F)cc3)ncc2Cl)c1 | . | . | 6%[46.1 µM] | ?
O=C(NCCCNc1ccnc2cc(Cl)ccc12)c1ccccc1F | 3 | 9 | . | .
CCOC(=O)c1ccc(COC(=O)c2nonc2N)cc1 | 3 | 22* | 15%[46.1 µM] | 10%
SMILES | Shiga toxin inh | CHX counter | MARV entry inh | Lassa entry inh
COc1ccc(CNCc2c(F)cccc2F)cc1OC | -2 | -3 | 0% | 3%
O=C(CNCc1ccc(Cl)cc1)Nc1ccc2c(c1)OCCO2 | 28 | 20 | . | .
COc1ccc(C(=O)NCCCNC(=O)c2cnccn2)cc1 | 36 | 4 | 11%[46.1 µM] | 7%[46.1 µM]
COC(=O)[C@@H]1CC[C@H](C)[C@@H](c2ccc(C)cc2)N1C(=O)c1ccc(C=NO[C@@H](C)c2cc(-c3c(C)cc(C)cc3C)no2)cc1 | . | . | 6%[14.2 µM] | .
O=S(=O)(Nc1cccc(-c2cn3ccsc3n2)c1)c1ccc(F)cc1 | 106* | 25* | 14% | -9%
CN(C)CCNc1ncnc2c1cnn2-c1ccc(Cl)cc1 | 56 | 30* | . | .
Cc1cccc(S(=O)(=O)c2c(C)cc(C)[nH]c2=O)c1 | 28 | 30* | 0%[46.1 µM] | 17%[46.1 µM]
C=CCOC(=O)C(C(C)=O)C(NC(=O)OC)c1cccc(F)c1 (stereo unspecified) | . | . | 12%[14.2 µM] | .
Cc1cc(C(=O)CSc2nnnn2C)c(C)n1C1CC1 | 151* | 56* | . | .
O=C(O)c1ccc2c(c1)C(=O)N(c1ncccn1)C2=O | -13 | -5 | ? | ?
Cc1cc(C)cc(NC(=O)CCc2c(C)nn(-c3ccc(N4CCCC4)nn3)c2C)c1 | . | . | . | -1%[46.1 µM]
O=c1oc2ccc(Br)cc2cc1-c1nc(-c2ccccc2)no1 | . | . | 25%[46.1 µM] | 6%[46.1 µM]
COCCCNC(=O)CSc1nc2cc3c(cc2c(=O)n1CCCC(=O)NCc1ccc2c(c1)OCO2)OCO3 | . | . | . | 7%[46.1 µM]
Cc1ccc(C)c(N2CCN(C(=O)CCn3c(=O)[nH]c4ccccc4c3=O)CC2)c1 | . | . | . | -12%[46.1 µM]
O=C(c1cc(COc2c(F)cccc2F)on1)N(Cc1ccccc1)CC1CC1 | 27 | 18* | 19%[46.1 µM] | ?
O=C(O)c1cnn(-c2nc(-c3cccc(F)c3)cs2)c1C(F)(F)F | 25 | 10 | 2%[46.1 µM] | 16%
C/C(=N\Nc1ccc([N+](=O)[O-])cc1)c1cccc(N)c1 | 123* | 39* | 2% | .
COc1ccccc1C(=O)NCCC(=O)Nc1cccc(C)n1 | 13 | 22* | . | .
CCOC(=O)c1sc(Nc2nc3c(OC)cccc3s2)nc1C | 81* | 50* | -5% | .
Cc1ccc(Cl)cc1NC(=O)Cn1nc(-c2cccs2)ccc1=O | 13 | -4 | ? | ?
COc1ccc(OCc2cc(C(=O)N(C)CC3CCCCO3)no2)c(Cl)c1 (stereo unspecified) | 79* | 48* | 28% | -1%
COc1ccc2c(c1)NP(=S)(Oc1ccccc1)N2 (stereo unspecified) | 86* | 64* | 1% | ?
COc1cc(NC(=O)CN2C(=O)C(c3ccc(C)cc3)=NC23CCCCC3)cc(OC)c1 | . | . | ? | -7%[46.1 µM]
O=C(Nc1ccc(OCc2ccccc2)cc1)Nc1cccnc1 | 21 | 16 | -23%[46.1 µM] | -21%[46.1 µM]
CC(C)c1ccc(S(=O)(=O)N2CCN(C(=O)C3CCCC3)CC2)cc1 | -6 | -2 | -25%[46.1 µM] | .
SMILES | Shiga toxin inh | CHX counter | MARV entry inh | Lassa entry inh
Cc1ccc(NC(=O)C(=O)NC2CCCCC2)cc1 | 3 | 12* | ? | 2%
C/C(N)=C(/C#N)C(=O)COc1ccc(Cl)cc1Cl | 47 | 48* | ? | ?
Cc1cc(C)n(-c2ccc(C(=O)Nc3ccccn3)cc2)n1 | 65* | 38* | ? | ?
CCC(C)NC(=O)c1ccc2c(c1)S(=O)(=O)c1ccccc1C2=O (stereo unspecified) | 14* | 32* | -14% | -2%
Cc1ccc2cccc(OCC(=O)N3CCc4ccccc43)c2n1 | -3 | -2 | 2%[46.1 µM] | 2%
CC1CCc2c(sc(NC(=O)CSc3nc4c(c(C(F)(F)F)n3)CCc3ccccc3-4)c2C(N)=O)C1 (stereo unspecified) | -11 | -5 | 10% | 7%
O=C(CCCOc1ccccc1)Nc1nccs1 | 31 | 10 | 0% | 2%
CCN(CC)c1ccc(/C=N/NC(=O)Nc2nonc2N)cc1 | 66* | 57* | ? | ?
N[C@H](Cn1ccc(=O)[nH]c1=O)C(=O)O | . | . | 3% | .
CCOC(=O)c1ccc2[nH]c(C)c(C)c2c1 | . | . | 27% | 2%
NNC(=O)COc1cccc2cccnc12 | -9 | -3 | 17% | -10%
COc1ccc(-n2nc([N+](=O)[O-])c(=NCCc3ccc(OC)c(OC)c3)n2O)cc1 | -13 | 1 | ? | ?
O=C(CCNC(=O)c1ccccc1Cl)Nc1ccc2c(c1)OCO2 | 11 | 9 | -1% | -3%
CCOC(=O)NC(=S)Nc1ccc(OC)cc1 | 33 | 18* | . | .
CCOc1ccc(Br)cc1CNCCN1CCOCC1 | 3 | -3 | ? | 1%
CCN(CC)S(=O)(=O)c1cc([N+](=O)[O-])ccc1NNC(=O)Nc1ccc(Cl)c(Cl)c1 | -14 | 6 | ? | -8%
COc1ccc(C(=O)Nc2cccc(N(C)S(C)(=O)=O)c2)cc1OC | 60* | 26* | 2% | 4%

Compound activity from PubChem BioAssay.
